Test results from ChEMBL document CHEMBL3433997, “St. Jude Leishmania screening dataset” (2016).

Key:
Format in all cases: functional
[1] = biological target: Solute carrier family 2, facilitated glucose transporter member 1 (Homo sapiens) (UniProt P11166); test: ST_JUDE_LEISH: Cytotoxicity at 2uM final concentration against transgenic Leishmania Mexicana promastigotes LmGLUT1 that are glucose transport deficient and complemented with the human glucose transporter GLUT1. Activity is measured by DNA content using SYBR green in vitro
[2] = biological target: Hexose transporter 1 (Plasmodium falciparum) (UniProt O97467); test: ST_JUDE_LEISH: Cytotoxicity at 2uM final concentration against transgenic Leishmania Mexicana promastigotes LmPfHT that are glucose transport deficient and complemented with the Plasmodium falciparum hexose transporter. Activity is measured by DNA content using SYBR green in vitro
[3] = biological target: Glucose transporter (Leishmania mexicana) (UniProt O61059); test: ST_JUDE_LEISH: Cytotoxicity at 2uM final concentration against transgenic Leishmania Mexicana promastigotes LmGT2 that are glucose transport deficient and complemented with the L. Mexicana glucose transporter 2. Activity is measured by DNA content using SYBR green in vitro

Solute carrier family 2, facilitated glucose transporter member 1 (Homo sapiens), sequence (P11166 whole entry): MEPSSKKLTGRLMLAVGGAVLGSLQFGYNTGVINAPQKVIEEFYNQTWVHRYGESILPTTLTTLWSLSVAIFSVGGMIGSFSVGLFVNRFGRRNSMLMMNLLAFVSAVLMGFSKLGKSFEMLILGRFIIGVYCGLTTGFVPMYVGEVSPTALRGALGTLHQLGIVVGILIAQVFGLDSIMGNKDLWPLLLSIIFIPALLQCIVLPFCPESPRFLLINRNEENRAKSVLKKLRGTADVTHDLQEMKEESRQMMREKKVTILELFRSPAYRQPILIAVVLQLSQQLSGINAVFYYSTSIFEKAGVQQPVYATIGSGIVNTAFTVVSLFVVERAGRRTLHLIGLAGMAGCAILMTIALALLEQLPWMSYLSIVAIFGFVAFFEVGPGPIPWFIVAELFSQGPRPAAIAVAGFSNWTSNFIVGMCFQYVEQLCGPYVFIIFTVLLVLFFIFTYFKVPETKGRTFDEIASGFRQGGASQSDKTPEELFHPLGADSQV

Row | Structure (SMILES) | inhibition [1] [%] | inhibition [2] [%] | inhibition [3] [%]
1 | OCC1CCN(Cc2cccc(C#Cc3cc4ncnc(Nc5ccc(OCc6cccc(F)c6)c(Cl)c5)c4s3)n2)CC1 | 14.1 | 8.82 | 9.61
2 | O=C1C(C2CCC(c3ccc(Cl)cc3)CC2)=C2OCC3COC2(O3)c2ccccc21 (stereo unspecified) | 1.13 | 0.99 | -0.99
3 | CC1(C)NC(N)=NC(=N)N1OCCSCc1cc(Cl)sc1Cl | 6.6 | 7.38 | 2.82
4 | C=CCNS(=O)(=O)c1ccc(NC(=O)C(C)Oc2ccc([N+](=O)[O-])cc2)cc1 (stereo unspecified) | 1.52 | 1.56 | -0.8
5 | O=C(Nc1ccc(Cn2ncc(N3CCCNCC3)c(Cl)c2=O)cc1)Nc1cc(Cl)cc(Cl)c1 | 2.15 | 3.38 | 0.75
6 | COc1ccc(-c2nc3c(N)nc(N)nc3nc2-c2ccccc2Cl)cc1.COc1ccc(-c2nc3nc(N)nc(N)c3nc2-c2ccccc2Cl)cc1 | 9.91 | 10.5 | 6.97
7 | O=C(Nc1ccnc(N2CCCN(Cc3cccc(O)c3)CC2)c1)c1ccc(F)cc1 | 2.79 | 0.77 | 4.83
8 | Cc1ccc(C(=O)Nc2ccc(Nc3ccnc4cc(-c5ccccn5)ccc34)cc2O)cc1 | 7.39 | 10 | 4.76
9 | COc1cc(NC(=O)c2cc([N+](=O)[O-])ccc2NC(=O)CNC2CCCCC2C)cc(OC)c1 (stereo unspecified) | 7.57 | 2.04 | 1.96
10 | COc1cccc(CN2CCCC(CCC(=O)Nc3ccc(C(F)(F)F)cc3)C2)c1O (stereo unspecified) | 1.04 | 2.12 | 1.85
11 | CC1=C(C(=O)OCCOCc2ccccc2)C(c2ccccc2C(F)(F)F)C(C(=O)OCCOCc2ccccc2)=C(C)N1 | -0.46 | -0.98 | -2.95
12 | COc1ccc2nccc([C@@H](O)CN3CCC(NC(=O)c4ccc(Oc5ccccc5)cc4)CC3)c2c1 | 3.02 | 8.83 | 1.34
13 | CCc1ccc(NC(=O)c2ccc(CN3CCCN(Cc4cccs4)CC3)cc2)cc1 | 13.8 | 12.6 | 14.9
14 | N#Cc1ccc(C=CC(=O)NC2CCC(CCN3CCc4ccc(-c5cnccn5)cc4CC3)CC2)cc1 (stereo unspecified) | 4.1 | 2.97 | 0.59
15 | COc1cccc(OC(C)(C)c2nc(N[C@@H](C)c3ccccc3)c3cn[nH]c3n2)c1 | 1.92 | -1.84 | -1.65
16 | O=c1cc(NCCCNCc2ccc(Cl)c(Cl)c2)[nH]c2ccc(Cl)cc12 | 0.59 | 0.59 | -9.23

Row | Structure (SMILES) | inhibition [1] [%] | inhibition [2] [%] | inhibition [3] [%]
17 | Cc1ccc(Cc2c[nH]c(NCCSCc3ccc(CN(C)C)s3)nc2=O)cn1 | 1.24 | 1.14 | 2.78
18 | Cc1cccc(C(=O)Nc2ccc(N3CCCN(Cc4cccc(O)c4)CC3)cc2)c1 | 5.01 | 3.72 | 2.78
19 | CC(C)CNC(=O)c1cncc(-c2ccc(CNC3Cc4ccccc4C3)cc2)c1 | -0.34 | 1.58 | -0.51
20 | CCCO[C@H](C(=O)OC)[C@@H](CC1Cc2ccccc2C1)C(=O)NCCC1=CCCCC1 | 1.54 | 1.34 | 2.2
21 | [O-][s+]1nc(NCCCN(Cc2cccs2)c2ccccn2)c(NCc2ccccc2)n1 (stereo unspecified) | -1.34 | 0.68 | -1.82
22 | O=C(CC1CCCC1)Nc1ccc2c(c1)CCC2 | 2.83 | 3.17 | 1.69
23 | COc1ccc2c(c1)CC(CNC[C@H](O)c1cccc(Cl)c1)CC2 (stereo partly specified) | -1.38 | 0.78 | 1
24 | Cc1cccc2nc(-c3ccc(-c4cccc(NC(=O)NCc5ccc(F)cc5)c4)cc3)[nH]c12 | 3.38 | 4.77 | 3.65
25 | CC(C)c1sc(N2CCN(C)CC2)nc1C(=O)Nc1ccc(F)cc1C(F)(F)F | 5.47 | 6.04 | 2.97
26 | O=C(Nc1ccc(Oc2ccccc2)cc1)N[C@@H](Cc1ccc(O)cc1)C(=O)NC1CCN(Cc2ccc(O)c([N+](=O)[O-])c2)C1 (stereo partly specified) | 2.19 | 1.19 | 0.33
27 | Cc1ccc(Nc2nc(C)cc(Nc3cccc(NS(C)(=O)=O)c3)n2)cc1 | 11.5 | 12.5 | 9.23
28 | CN(C)CCCN1CCN(C(=O)c2cc3cc(-c4ccccc4)ccc3n2S(=O)(=O)c2ccccc2)CC1 | 60.9 | 24.3 | 2.85
29 | CC(C)(CNCc1cccc(Oc2ccccc2)c1)c1nc(-c2ccnc(N)n2)c(-c2ccc(Cl)c(O)c2)[nH]1 | -0.85 | -0.2 | -0.78
30 | COc1ccc(-c2onc(C(F)(F)F)c2-c2cc3ccccc3o2)c(O)c1 | 0.61 | 0.82 | 0.58
31 | COc1cc(OC)c(OC)cc1CN1CCC2(CC1)CN(Cc1ccc(Cl)c(Cl)c1)C(=O)O2 | 10.3 | 9.41 | 8.16
32 | COc1ccc(O)c(C(=O)c2cnc3c(c2)c(-c2ccc(F)cc2)c(C#N)c(=O)n3C)c1 | 8.74 | 6.89 | 4.94
